Measured values published in PubChem BioAssay (NCATS).
Active and inactive are the calls of the source. The call rests on the fitted dose curve; in most records, active means well fitted curve in the direction sought with a large enough effect; inconclusive means small, poorly fitted or top-dose-only effect, or effect the other way, or another doubt; inactive means no such curve, though single readings can be large or run the other way.

Assay: qHTS for inhibitors of adenylyl cyclases using a fission yeast platform: a pilot screen against the NCATS LOPAC library (AID 1347410)
Conditions: S. pombe CHP2027, fbp1-GFP fluorescence, 18 h, yeast expressing mammalian AC9 and human GNAS; series mostly up to 57.5 µM
In short: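 Read-out: fbp1-GFP fluorescence by laser scanning cytometry (488 nm laser), a gain of signal when AC/cAMP-PKA signalling is inhibited. Strain CHP2027 expressing AC9, GNAS and PDE4D2; compounds at up to 57 µM; 18 h, 30C.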

SMILES | outcome
CC(N)(Cc1ccc(O)cc1)C(=O)O (stereo not drawn) | inactive
CC(C)NCC(O)COc1ccc(CC(N)=O)cc1 (stereo not drawn) | inactive
NC(=O)CNCCC(c1ccccc1)c1ccccc1 | inactive
C[C@](Cc1ccc(O)c(O)c1)(NN)C(=O)O | inactive
CC(O)C(O)[C@H]1CNc2nc(N)[nH]c(=O)c2N1 (stereo partly drawn) | inactive
Brc1c(Br)c(Br)c2[nH]cnc2c1Br | inactive
COc1ccc(NC(=O)c2ccc(-c3ccc(-c4noc(C)n4)cc3C)cc2)cc1N1CCN(C)CC1 | inactive
NCC(O)C1CCCCCCC1 (stereo not drawn) | inactive
COc1ccc(-c2cc3ncc(C)n3c(Nc3ncccc3C(N)=O)n2)cc1OC | inactive
O[Si](CCCN1CCCCC1)(c1ccc(F)cc1)C1CCCCC1 (stereo not drawn) | inactive
c1ccc2c(c1)CCC[C@H]2Nc1nc2ccccc2[nH]1 | inactive
N[C@@H](CCC(=O)N[C@H](CSN=O)C(=O)NCC(=O)O)C(=O)O | inactive
COc1ccc2c(c1)c(CC(=O)O)c(C)n2Cc1ccc(Cl)cc1 | inactive
CCCCC[C@H](CC(=O)NO)C(=O)N[C@H](C(=O)N1CCC[C@H]1CO)C(C)C | inactive
Nc1ccc2c3c(cccc13)C(=O)NC2=O | inactive
CCCc1c(OCCCOc2ccc(OCC(=O)O)cc2)ccc(C(C)=O)c1O | inactive
NC(C(=O)N[C@@H]1C(=O)N2C(C(=O)O)=C(Cl)CS[C@H]12)c1ccccc1 (stereo partly drawn) | inactive
CSC(N)=NCCC[C@H](N)C(=O)O | inactive
CN1C2CCC1CC(OC(c1ccccc1)c1ccccc1)C2 (stereo not drawn) | inactive

SMILES | outcome
O=C1OC(=O)C2C3CCC(O3)C12 (stereo not drawn) | inactive
COc1cccc(OC)c1OCCNCC1CSc2ccccc2O1 (stereo not drawn) | inactive
CN(C)CCC(c1ccc(Br)cc1)c1ccccn1 (stereo not drawn) | inactive
O=c1oc(Cl)c(Cl)c2ccccc12 | inactive
N[C@@H](Cc1ccc(O)c(I)c1)C(=O)O | inactive
N[C@@H](Cc1c[nH]c2ccccc12)C(=O)O | inactive
COc1cc(C(O)CO)ccc1O (stereo not drawn) | inactive
C#CCn1c(=O)c2c(ncn2C)n(C)c1=O | inactive
CC(C)Cn1c(=O)n(C)c(=O)c2[nH]cnc21 | inactive
CCCn1c(=O)c2[nH]c(C3CCCC3)nc2n(CCC)c1=O | inactive
Cn1cc(C(F)(F)F)nc1-c1ccc(OCC(O)CNCCOc2ccc(O)c(C(N)=O)c2)cc1 (stereo not drawn) | inactive
NCCC1CCCC(CCN)N1 (stereo not drawn) | inactive
CC[n+]1c(/C=C/C=C2/N(C)c3ccccc3C2(C)C)sc2ccccc21 | inactive
c1ccc(CN2CCC3(CCCc4ccccc43)CC2)cc1 | inactive
CC(=O)NCCc1c[nH]c2ccc(O)cc12 | inactive
Nc1ncnc2c1nc(Br)n2C1OC2COP(=O)(O)O[C@@H]2C1O (stereo partly drawn) | inactive
O=C(O)Cc1c[nH]c2ccc(O)cc12 | inactive
Cn1c(=O)c2[nH]c(C3CCCC3)nc2n(C)c1=O | inactive
CC1=C(/C=C/C(C)=C/C=C/C(C)=C\C(=O)O)C(C)(C)CCC1 | inactive
